± gives the standard deviation of the averaged measurements. The full data set covers some 6,500 targets. This sample favours those with the largest changes.
Compound: Nc1ncnc2c1ncn2[C@@H]1O[C@H](COP(=O)(O)OP(=O)(O)OP(=O)(O)O)[C@@H](O)[C@H]1O [adenosine triphosphate]
Test: NP40-soluble protein abundance relative to vehicle (solubility fold change) (ratio); higher = more soluble protein in presence of ATP
Outline: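 Data come from three independent experiments in which Dounce-homogenised Jurkat crude lysate was treated at eight concentrations from 0.1 to 10 mM. Treatment ran 10 min at room temperature and then 3 min at 37 °C, after which 0.8% NP40 and benzonase were added for 60 min at 4 °C before ultracentrifugation. The supernatant underwent TMT labelling and LC-MS/MS, and vsn-normalised intensities were expressed as fold change against the detergent-processed vehicle in each replicate.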

Chain of UniProt Q969Z0 (Q969Z0 whole entry): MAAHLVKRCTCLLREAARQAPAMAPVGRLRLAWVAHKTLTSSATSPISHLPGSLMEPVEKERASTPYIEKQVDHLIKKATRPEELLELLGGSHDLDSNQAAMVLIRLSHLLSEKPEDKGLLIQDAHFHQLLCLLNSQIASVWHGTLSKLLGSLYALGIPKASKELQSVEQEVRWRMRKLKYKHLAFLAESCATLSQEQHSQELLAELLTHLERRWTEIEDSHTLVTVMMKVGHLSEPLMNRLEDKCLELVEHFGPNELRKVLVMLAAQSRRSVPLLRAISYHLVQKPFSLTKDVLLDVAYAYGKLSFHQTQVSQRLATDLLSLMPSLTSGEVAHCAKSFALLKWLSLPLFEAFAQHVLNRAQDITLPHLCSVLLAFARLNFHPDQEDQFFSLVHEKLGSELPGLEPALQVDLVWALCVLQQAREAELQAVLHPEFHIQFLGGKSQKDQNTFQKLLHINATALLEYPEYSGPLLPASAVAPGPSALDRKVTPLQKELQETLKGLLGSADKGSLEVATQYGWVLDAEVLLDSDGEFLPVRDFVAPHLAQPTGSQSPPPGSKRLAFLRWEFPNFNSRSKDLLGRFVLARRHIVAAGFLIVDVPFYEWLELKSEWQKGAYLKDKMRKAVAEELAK
Chain of UniProt Q96MW5 (Q96MW5 whole entry): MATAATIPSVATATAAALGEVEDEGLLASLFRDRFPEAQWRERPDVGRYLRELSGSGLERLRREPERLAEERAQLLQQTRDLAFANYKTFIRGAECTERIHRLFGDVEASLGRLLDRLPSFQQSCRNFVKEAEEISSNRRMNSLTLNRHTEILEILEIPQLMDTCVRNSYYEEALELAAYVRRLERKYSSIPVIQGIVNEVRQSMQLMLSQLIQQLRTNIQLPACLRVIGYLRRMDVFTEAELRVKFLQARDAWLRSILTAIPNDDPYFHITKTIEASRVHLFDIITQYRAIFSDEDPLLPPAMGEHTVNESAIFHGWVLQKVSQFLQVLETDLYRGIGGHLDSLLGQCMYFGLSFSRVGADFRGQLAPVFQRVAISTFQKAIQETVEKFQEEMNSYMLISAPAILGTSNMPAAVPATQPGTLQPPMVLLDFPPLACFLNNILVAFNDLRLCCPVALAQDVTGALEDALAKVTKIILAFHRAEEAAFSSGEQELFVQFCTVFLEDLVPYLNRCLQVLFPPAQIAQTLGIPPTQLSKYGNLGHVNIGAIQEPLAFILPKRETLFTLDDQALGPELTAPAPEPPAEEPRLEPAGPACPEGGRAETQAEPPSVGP
Chain of UniProt Q9NYP7 (Q9NYP7 whole entry): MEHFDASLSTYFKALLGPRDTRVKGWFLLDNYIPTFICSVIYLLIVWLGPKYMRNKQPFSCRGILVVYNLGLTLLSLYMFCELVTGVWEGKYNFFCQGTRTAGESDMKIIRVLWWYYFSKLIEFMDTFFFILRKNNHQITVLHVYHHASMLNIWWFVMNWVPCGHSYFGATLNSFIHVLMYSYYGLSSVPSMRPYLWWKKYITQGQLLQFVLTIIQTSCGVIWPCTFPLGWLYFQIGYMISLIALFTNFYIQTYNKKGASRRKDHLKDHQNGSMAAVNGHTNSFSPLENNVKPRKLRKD
Chain of UniProt Q9BV79 (Q9BV79 whole entry): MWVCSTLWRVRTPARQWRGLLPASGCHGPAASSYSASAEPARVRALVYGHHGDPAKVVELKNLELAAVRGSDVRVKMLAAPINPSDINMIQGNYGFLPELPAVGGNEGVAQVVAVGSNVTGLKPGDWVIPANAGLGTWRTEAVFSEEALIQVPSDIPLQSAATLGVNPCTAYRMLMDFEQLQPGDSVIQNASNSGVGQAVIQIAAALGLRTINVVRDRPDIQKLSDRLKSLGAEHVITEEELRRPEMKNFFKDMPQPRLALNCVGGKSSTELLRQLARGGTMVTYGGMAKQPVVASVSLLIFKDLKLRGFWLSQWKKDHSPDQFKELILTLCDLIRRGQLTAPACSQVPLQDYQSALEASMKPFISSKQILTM
Chain of UniProt Q96T23 (Q96T23 whole entry): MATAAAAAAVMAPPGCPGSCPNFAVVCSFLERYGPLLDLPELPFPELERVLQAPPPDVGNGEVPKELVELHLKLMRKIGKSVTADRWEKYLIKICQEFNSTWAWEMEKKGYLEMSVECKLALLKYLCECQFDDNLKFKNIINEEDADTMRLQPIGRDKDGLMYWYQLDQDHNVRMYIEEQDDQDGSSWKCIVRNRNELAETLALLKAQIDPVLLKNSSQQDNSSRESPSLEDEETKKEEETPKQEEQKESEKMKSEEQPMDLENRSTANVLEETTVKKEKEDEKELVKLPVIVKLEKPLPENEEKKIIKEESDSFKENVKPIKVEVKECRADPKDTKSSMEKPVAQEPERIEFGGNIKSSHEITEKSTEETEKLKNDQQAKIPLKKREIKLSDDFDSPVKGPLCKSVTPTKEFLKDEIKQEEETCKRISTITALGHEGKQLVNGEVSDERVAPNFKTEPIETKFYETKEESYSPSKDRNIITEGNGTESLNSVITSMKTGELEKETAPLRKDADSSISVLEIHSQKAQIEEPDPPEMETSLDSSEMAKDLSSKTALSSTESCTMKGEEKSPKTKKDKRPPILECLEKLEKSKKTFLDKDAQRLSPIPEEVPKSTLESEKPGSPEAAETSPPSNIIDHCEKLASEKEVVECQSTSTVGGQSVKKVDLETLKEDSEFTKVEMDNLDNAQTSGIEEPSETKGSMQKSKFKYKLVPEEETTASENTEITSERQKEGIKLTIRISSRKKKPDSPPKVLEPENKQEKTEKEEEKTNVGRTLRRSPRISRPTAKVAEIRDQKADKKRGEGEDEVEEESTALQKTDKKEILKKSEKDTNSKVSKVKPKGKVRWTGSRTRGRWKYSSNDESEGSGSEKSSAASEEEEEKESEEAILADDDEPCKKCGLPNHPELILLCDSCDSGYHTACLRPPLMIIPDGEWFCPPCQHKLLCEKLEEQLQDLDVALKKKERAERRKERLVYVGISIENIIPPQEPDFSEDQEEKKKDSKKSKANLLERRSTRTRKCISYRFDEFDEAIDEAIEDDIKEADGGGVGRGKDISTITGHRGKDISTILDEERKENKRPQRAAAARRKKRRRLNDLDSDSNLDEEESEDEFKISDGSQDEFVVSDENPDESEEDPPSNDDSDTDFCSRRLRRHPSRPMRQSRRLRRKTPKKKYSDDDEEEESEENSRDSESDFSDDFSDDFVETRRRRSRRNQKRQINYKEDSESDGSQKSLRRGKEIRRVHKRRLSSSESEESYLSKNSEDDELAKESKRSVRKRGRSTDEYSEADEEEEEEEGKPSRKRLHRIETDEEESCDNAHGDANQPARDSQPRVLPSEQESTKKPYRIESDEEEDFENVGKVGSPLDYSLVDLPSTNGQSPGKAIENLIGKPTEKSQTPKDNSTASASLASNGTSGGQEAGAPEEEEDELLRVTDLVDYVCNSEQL
Chain of UniProt Q9HBH5 (Q9HBH5 whole entry): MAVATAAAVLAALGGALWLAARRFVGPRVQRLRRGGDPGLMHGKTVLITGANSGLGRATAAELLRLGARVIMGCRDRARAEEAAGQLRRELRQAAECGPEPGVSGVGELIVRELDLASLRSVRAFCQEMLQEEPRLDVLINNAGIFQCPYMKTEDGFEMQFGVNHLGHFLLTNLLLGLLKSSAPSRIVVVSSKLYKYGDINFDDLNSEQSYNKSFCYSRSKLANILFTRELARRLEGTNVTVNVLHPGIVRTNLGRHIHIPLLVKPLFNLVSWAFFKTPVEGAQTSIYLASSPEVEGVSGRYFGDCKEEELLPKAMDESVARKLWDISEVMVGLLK
Chain of UniProt Q96MX3 (Q96MX3 whole entry): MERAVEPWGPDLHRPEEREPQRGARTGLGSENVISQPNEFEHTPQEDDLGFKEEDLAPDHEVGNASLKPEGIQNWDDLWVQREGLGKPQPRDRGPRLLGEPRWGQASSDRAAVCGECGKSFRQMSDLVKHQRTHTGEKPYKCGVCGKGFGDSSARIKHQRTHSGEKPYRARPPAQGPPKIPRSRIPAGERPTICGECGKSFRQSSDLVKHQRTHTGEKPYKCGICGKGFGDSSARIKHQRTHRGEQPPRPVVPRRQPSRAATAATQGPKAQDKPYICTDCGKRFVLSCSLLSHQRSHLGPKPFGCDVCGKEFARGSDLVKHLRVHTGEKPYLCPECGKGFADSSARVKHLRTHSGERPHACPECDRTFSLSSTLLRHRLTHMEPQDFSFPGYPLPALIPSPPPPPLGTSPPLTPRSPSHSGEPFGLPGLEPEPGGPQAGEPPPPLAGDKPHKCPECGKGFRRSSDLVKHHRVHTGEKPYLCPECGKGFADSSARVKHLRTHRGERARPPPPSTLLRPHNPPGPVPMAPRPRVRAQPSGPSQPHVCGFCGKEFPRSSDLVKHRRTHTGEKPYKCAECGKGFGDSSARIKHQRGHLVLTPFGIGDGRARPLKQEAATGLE
Chain of UniProt Q9HAD4 (Q9HAD4 whole entry): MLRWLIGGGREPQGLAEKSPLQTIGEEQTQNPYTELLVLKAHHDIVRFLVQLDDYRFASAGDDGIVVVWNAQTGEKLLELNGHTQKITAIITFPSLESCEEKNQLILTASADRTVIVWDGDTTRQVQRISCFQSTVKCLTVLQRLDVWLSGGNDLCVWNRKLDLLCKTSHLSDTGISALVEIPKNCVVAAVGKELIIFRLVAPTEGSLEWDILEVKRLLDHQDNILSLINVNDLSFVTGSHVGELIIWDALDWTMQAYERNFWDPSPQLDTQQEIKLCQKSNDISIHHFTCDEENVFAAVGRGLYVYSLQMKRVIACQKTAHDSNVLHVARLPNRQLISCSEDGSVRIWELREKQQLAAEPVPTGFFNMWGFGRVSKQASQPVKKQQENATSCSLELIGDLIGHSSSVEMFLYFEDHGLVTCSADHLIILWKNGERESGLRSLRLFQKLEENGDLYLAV
Chain of UniProt Q9HAJ7 (Q9HAJ7 whole entry): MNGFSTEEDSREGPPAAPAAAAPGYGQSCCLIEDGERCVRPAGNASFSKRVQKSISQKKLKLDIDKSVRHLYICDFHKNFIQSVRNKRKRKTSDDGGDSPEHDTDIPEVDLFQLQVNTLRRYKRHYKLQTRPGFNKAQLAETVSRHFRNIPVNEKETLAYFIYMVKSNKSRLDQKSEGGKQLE

Target	NP40-soluble protein abundance (concentration: 1mM)	NP40-soluble protein abundance (concentration: 2mM)	NP40-soluble protein abundance (concentration: 4mM)	NP40-soluble protein abundance (concentration: 6mM)	NP40-soluble protein abundance (concentration: 8mM)	NP40-soluble protein abundance (concentration: 10mM)
UniProt Q9BTE6|Q9BTE6-3	0.947 ± 0.046	0.965 ± 0.018	0.932 ± 0.015	0.964 ± 0.067	0.928 ± 0.036	0.958 ± 0.025
COG8 (UniProt Q96MW5)	0.938 ± 0.057	0.917 ± 0.029	0.937 ± 0.048	0.898 ± 0.068	0.902 ± 0.06	0.975 ± 0.054
UniProt Q9BRQ0|Q5T171	0.931 ± 0.11	0.887 ± 0.18	0.898 ± 0.15	0.944 ± 0.19	0.865 ± 0.15	0.909 ± 0.29
MECR (UniProt Q9BV79)	0.969 ± 0.013	0.959 ± 0.056	0.964 ± 0.037	0.957 ± 0.054	0.94 ± 0.013	0.92 ± 0.012
MRPL38 (UniProt Q96DV4)	1.04 ± 0.035	0.869 ± 0.076	0.87 ± 0.08	0.925 ± 0.3	0.86 ± 0.15	0.839 ± 0.15
UniProt Q9NYP7|Q9NYP7-2	1.07 ± 0.19	1.05 ± 0.12	1.05 ± 0.14	0.94 ± 0.15	1.09 ± 0.17	1.01 ± 0.056
TBRG4 (UniProt Q969Z0)	0.981 ± 0.047	0.957 ± 0.015	0.928 ± 0.026	0.962 ± 0.069	0.955 ± 0.022	0.948 ± 0.015
RABEP2 (UniProt Q9H5N1)	0.967 ± 0.062	0.941 ± 0.036	0.929 ± 0.035	0.956 ± 0.046	0.905 ± 0.011	0.901 ± 0.039
UBAC1 (UniProt Q9BSL1)	0.988 ± 0.025	1 ± 0.025	1.03 ± 0.033	1.04 ± 0.061	0.965 ± 0.034	0.98 ± 0.038
UniProt Q8WYP5|Q8WYP5-2|Q8WYP5-3	1.13 ± 0.037	1.16 ± 0.048	1.28 ± 0.079	1.38 ± 0.096	1.42 ± 0.12	1.53 ± 0.13
TGS1 (UniProt Q96RS0)	0.969 ± 0.087	0.995 ± 0.067	1.03 ± 0.035	1.05 ± 0.054	1.03 ± 0.069	1.1 ± 0.026
UniProt Q96II8|Q96II8-2|Q96II8-4	1.17 ± 0.11	1.21 ± 0.057	1.2 ± 0.035	1.22 ± 0.078	1.17 ± 0.068	1.21 ± 0.034
UniProt Q92576|Q92576-2	1.05 ± 0.052	1.07 ± 0.056	1.12 ± 0.051	1.22 ± 0.11	1.2 ± 0.048	1.24 ± 0.073
WDR41 (UniProt Q9HAD4)	1.03 ± 0.026	0.994 ± 0.08	1.08 ± 0.062	1 ± 0.033	1 ± 0.065	1.01 ± 0.043
UniProt Q9HDC9	1.03 ± 0.13	1 ± 0.11	0.936 ± 0.039	0.903 ± 0.13	0.953 ± 0.06	0.953 ± 0.079
ATP13A1 (UniProt Q9HD20)	1.01 ± 0.1	1 ± 0.06	1.01 ± 0.064	0.951 ± 0.086	1 ± 0.041	0.978 ± 0.03
BIRC6 (UniProt Q9NR09)	1.05 ± 0.029	1.01 ± 0.058	0.992 ± 0.031	0.99 ± 0.12	0.999 ± 0.083	0.994 ± 0.088
UniProt Q9UBS0	1.1 ± 0.063	1.11 ± 0.082	1.12 ± 0.088	1.05 ± 0.053	1.15 ± 0.14	1.09 ± 0.11
MRPL17 (UniProt Q9NRX2)	1.08 ± 0.13	0.934 ± 0.14	0.939 ± 0.14	0.916 ± 0.33	0.93 ± 0.21	0.822 ± 0.18
UniProt Q96AQ6|Q96AQ6-2	0.939 ± 0.053	0.927 ± 0.024	0.924 ± 0.028	0.953 ± 0.017	0.895 ± 0.01	0.9264 ± 0.0053
UniProt Q9BZ23|Q9BZ23-3|Q9BZ23-4	0.958 ± 0.079	0.995 ± 0.08	0.937 ± 0.054	0.914 ± 0.05	0.882 ± 0.11	0.91 ± 0.05
UniProt Q9H6W3	1.2 ± 0.019	1.25 ± 0.029	1.31 ± 0.063	1.46 ± 0.1	1.54 ± 0.11	1.73 ± 0.093
SAP30L (UniProt Q9HAJ7)	1.0942 ± 0.00039	1.12 ± 0.069	1.13 ± 0.092	1.185 ± 0.0041	1.11 ± 0.13	1.07 ± 0.082
ARGLU1 (UniProt Q9NWB6)	1.72 ± 0.14	1.86 ± 0.18	2.03 ± 0.26	2.27 ± 0.22	2.33 ± 0.28	2.44 ± 0.27
DPCD (UniProt Q9BVM2)	0.965 ± 0.024	1.02 ± 0.045	0.969 ± 0.01	0.933 ± 0.048	0.929 ± 0.069	1.01 ± 0.087
UniProt Q9GZP9|I3L1T3	0.935 ± 0.091	0.903 ± 0.083	0.946 ± 0.13	0.887 ± 0.12	0.944 ± 0.068	0.916 ± 0.11
UniProt Q96T23|Q96T23-2	1.48 ± 0.043	1.62 ± 0.071	1.81 ± 0.041	2 ± 0.1	1.96 ± 0.039	2.13 ± 0.11
UniProt Q96NT0|B8ZZ99	0.832 ± 0.11	0.87 ± 0.12	0.886 ± 0.061	0.84 ± 0.16	0.863 ± 0.11	0.849 ± 0.16
RDH14 (UniProt Q9HBH5)	0.997 ± 0.049	1.01 ± 0.0098	1.03 ± 0.043	0.998 ± 0.056	1.05 ± 0.037	1.01 ± 0.035
ZNF48 (UniProt Q96MX3)	1.11 ± 0.069	1.13 ± 0.034	1.21 ± 0.077	1.31 ± 0.15	1.34 ± 0.12	1.4 ± 0.12

Reference: the supplement of paper PMC6411743
